Laboratory results published in PMC4081100, “A DNA-binding-site landscape and regulatory network analysis for NAC transcription factors in Arabidopsis thaliana”.

Biological target: GST-WRKY1(266-371) (Arabidopsis thaliana, UniProt Q9SI37 266-371)
Assay: universal protein binding microarray (PBM); transcription factors of Arabidopsis thaliana; high values mean tight binding
Details: protein: recombinant; tags: GST; dsDNA, one strand shown
In short: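 Protein amounts were determined by A280 or anti-GST western blot after glutathione–Sepharose 4B purification of GST-tagged proteins induced in cells, with zinc acetate included for zinc-finger proteins. Duplicate runs at 200 to 500 nM final were done on custom all-10-mer Agilent 4 × 180K arrays made double-stranded by primer extension. The normalised enrichment score (E-score) over gapped and ungapped 8-mers is the measure of binding.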

Sequence of GST-WRKY1(266-371) (Q9SI37 266-371): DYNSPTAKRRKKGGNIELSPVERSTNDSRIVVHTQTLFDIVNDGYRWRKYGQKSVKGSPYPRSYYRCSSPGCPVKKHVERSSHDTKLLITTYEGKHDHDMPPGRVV

Row | Sequence | binding signal
1 | ACGACCAG | 0.403 E-score
2 | CGTCTGAC | 0.418 E-score
3 | GTCAGCAA | 0.403 E-score
4 | ATCGGTCA | 0.451 E-score
5 | CGCTGACC | 0.474 E-score
6 | ATTGACTC | 0.47 E-score
7 | AGTGGTCA | 0.436 E-score
8 | CTCTGACC | 0.458 E-score
9 | ATGACCGA | 0.405 E-score
10 | GCCGGTCA | 0.459 E-score
11 | AACGGTCA | 0.435 E-score
12 | CTTGGTCA | 0.429 E-score
13 | CTGACCAA | 0.427 E-score
14 | ACCTTGAC | 0.472 E-score
15 | CTGACCCA | 0.401 E-score
16 | GCTGGTCA | 0.452 E-score
17 | AGTCAGCA | 0.432 E-score
18 | GCTTGACC | 0.482 E-score
19 | CAACGACC | 0.421 E-score
20 | GAGTCAGC | 0.418 E-score

Row | Sequence | binding signal
21 | AGGGGTCA | 0.415 E-score
22 | GTCGGTCA | 0.45 E-score
23 | CTATGACC | 0.412 E-score
24 | GGTCGTCA | 0.41 E-score
25 | CTGACCTA | 0.413 E-score
26 | GACCAGTC | 0.406 E-score
27 | GGGGGTCA | 0.423 E-score
28 | AGAGGTCA | 0.425 E-score
29 | TAGGGTCA | 0.42 E-score
30 | CCGGTCAA | 0.493 E-score
31 | CGGAGTCA | 0.405 E-score
32 | GGTCAGAA | 0.444 E-score
33 | GCCGTCAA | 0.402 E-score
34 | GACTGACC | 0.42 E-score
35 | CGTGGACC | 0.444 E-score
36 | CCTTGACC | 0.487 E-score
37 | GTCAAGGA | 0.455 E-score
38 | GAGGTCAA | 0.485 E-score
39 | CGACGACC | 0.439 E-score
